In PubChem BioAssay:
The source made the active and inactive calls.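 Rule for the calls: active = thallium flux through the channel raised or lowered by more than 3 SD from vehicle-only wells, actives on both sides; inactive = the rest.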

Tests used:
Test in all cases: modulators of BK channel variants, profiling panel, selectivity assay, cell-based, U2OS BacMam, thallium flux, beta subunits (AID 1259406);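 note: initial slope of Thallos dye fluorescence rise after thallium is added; log ratio against the mean of 0.3% DMSO vehicle wells on the same plate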
F380Y = settings: at 30 µM
F380Y/beta1 = settings: at 30 µM
F380Y/beta2Delta = settings: at 30 µM
F380Y/beta4 = settings: at 30 µM
[1] = molecular target: Calcium-activated potassium channel subunit alpha-1 (Homo sapiens) + Leucine-rich repeat-containing protein 26 (Homo sapiens) (UniProt Q12791+Q2I0M4); settings: F380Y/Slo1WT/gamma1, at 30 µM
Sequence of Calcium-activated potassium channel subunit alpha-1 (Homo sapiens) + Leucine-rich repeat-containing protein 26 (Homo sapiens) (Q2I0M4 whole entry, looked up, one chain of several): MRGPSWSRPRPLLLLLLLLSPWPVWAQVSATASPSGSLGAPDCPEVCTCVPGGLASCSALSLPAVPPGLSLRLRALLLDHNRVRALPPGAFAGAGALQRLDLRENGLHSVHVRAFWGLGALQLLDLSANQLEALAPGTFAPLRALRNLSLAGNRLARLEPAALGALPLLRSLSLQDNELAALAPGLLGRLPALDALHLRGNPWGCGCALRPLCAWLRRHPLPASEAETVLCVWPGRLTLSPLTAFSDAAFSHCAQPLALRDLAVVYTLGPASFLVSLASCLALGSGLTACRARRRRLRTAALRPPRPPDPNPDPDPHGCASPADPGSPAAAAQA

R275C = settings: at 30 µM
R275C/beta1 = settings: at 30 µM
R275C/beta2Delta = settings: at 30 µM
R275C/beta4 = settings: at 30 µM
R275C/Slo1WT/beta2 = settings: at 30 µM

Measured: log fold change Tl+ flux

O=C1CSC(=S)N1N=Cc1cccnc1
inactive: F380Y 0.0409 | F380Y/beta1 0.00585 | F380Y/beta2Delta 0.0225 | F380Y/beta4 0.0146 | [1] 0.0179 | R275C 0.0256 | R275C/beta1 -0.0433 | R275C/beta2Delta 0.0173 | R275C/beta4 0.00843 | R275C/Slo1WT/beta2 -0.022

CCN1CCC(O)(C#Cc2ccccc2)CC1
inactive: F380Y -0.00462 | F380Y/beta1 0.0157 | F380Y/beta2Delta -0.0113 | F380Y/beta4 -0.0547 | [1] 0.00398 | R275C -0.00643 | R275C/beta1 0.0179 | R275C/beta2Delta 0.0235 | R275C/beta4 -0.01 | R275C/Slo1WT/beta2 0.0236

CCCCCCCCCCCCSC(=S)Nc1ccc(Br)c(C)c1
inactive: F380Y -0.0409 | F380Y/beta1 -0.00527 | F380Y/beta2Delta -0.0326 | F380Y/beta4 -0.000986 | [1] -0.031 | R275C 0.0399 | R275C/beta1 0.0206 | R275C/beta2Delta -0.028 | R275C/beta4 0.0416 | R275C/Slo1WT/beta2 0.0211

O=C(CN1c2ccccc2Sc2ccccc21)NN=Cc1ccco1
active: F380Y/beta4 -0.113
inactive: F380Y 0.028 | F380Y/beta1 0.0239 | F380Y/beta2Delta -0.0113 | [1] 0.0102 | R275C -0.00994 | R275C/beta1 0.0301 | R275C/beta2Delta -0.0092 | R275C/beta4 0.0737 | R275C/Slo1WT/beta2 0.032

CC(C)C1COC(c2cccc(C3=NC(C(C)C)CO3)n2)=N1 (stereo not given)
inactive: F380Y -0.0154 | F380Y/beta1 0.0433 | F380Y/beta2Delta 0.00332 | F380Y/beta4 0.0308 | [1] 0.0138 | R275C -0.00894 | R275C/beta1 0.00883 | R275C/beta2Delta -0.00732 | R275C/beta4 -0.00827 | R275C/Slo1WT/beta2 0.043

CC(=O)Oc1ccc(OC(C)=O)c2cc3c(OC(C)=O)ccc(OC(C)=O)c3cc12
inactive: F380Y -0.0214 | F380Y/beta1 -0.0286 | F380Y/beta2Delta -0.0254 | F380Y/beta4 0.0175 | [1] 0.0282 | R275C -0.0106 | R275C/beta1 -0.0199 | R275C/beta2Delta -0.0114 | R275C/beta4 -0.0622 | R275C/Slo1WT/beta2 0.0234

CCCOc1ccccc1C=NNC(=S)Nc1ccc(C)c(C)c1
inactive: F380Y 0.0357 | F380Y/beta1 0.0157 | F380Y/beta2Delta 0.00918 | F380Y/beta4 0.0274 | [1] -0.0242 | R275C -0.0214 | R275C/beta1 0.0271 | R275C/beta2Delta -0.0014 | R275C/beta4 0.00171 | R275C/Slo1WT/beta2 0.0415

O=C1c2cc(S(=O)(=O)O)ccc2CCC1S(=O)(=O)O (stereo not given)
inactive: F380Y 0.0577 | F380Y/beta4 0.0447 | [1] -0.0209 | R275C 0.0448 | R275C/beta1 0.0433 | R275C/beta4 0.0299 | R275C/Slo1WT/beta2 -0.0389
active: F380Y/beta1 0.132 | F380Y/beta2Delta 0.167 | R275C/beta2Delta 0.151

Cn1c(C(=O)O)ccc1S(=O)(=O)N(Cc1ccccc1)Cc1ccccc1
active: F380Y/beta1 0.205 | F380Y/beta4 0.139 | R275C/beta2Delta 0.0893 | R275C/beta4 0.11
inactive: F380Y 0.0347 | F380Y/beta2Delta 0.0498 | [1] 0.000486 | R275C 0.00591 | R275C/beta1 0.0906 | R275C/Slo1WT/beta2 0.0146

O=C(NNC(=O)c1ccc2nonc2c1)c1cccc(C(F)(F)F)c1
inactive: F380Y 0.0115 | F380Y/beta1 0.037 | F380Y/beta2Delta 0.0509 | F380Y/beta4 0.00874 | [1] -0.0024 | R275C 0.0381 | R275C/beta1 0.0483 | R275C/beta2Delta 0.036 | R275C/beta4 0.0129 | R275C/Slo1WT/beta2 -0.0326

O=[N+]([O-])c1ccc(N2CCSCC2)cc1O
inactive: F380Y -0.0426 | F380Y/beta1 -0.0279 | F380Y/beta2Delta -0.0262 | F380Y/beta4 0.012 | [1] 0.0289 | R275C -0.00302 | R275C/beta1 -0.0429 | R275C/beta2Delta -0.0453 | R275C/beta4 -0.0292 | R275C/Slo1WT/beta2 0.0333

Cc1cc2nccc(-c3cccnc3)n2n1
inactive: F380Y -0.0198 | F380Y/beta1 -0.0232 | F380Y/beta2Delta 0.0219 | F380Y/beta4 -0.0149 | [1] -0.0534 | R275C 0.00294 | R275C/beta1 -0.00487 | R275C/beta2Delta -0.00124 | R275C/beta4 0.00702 | R275C/Slo1WT/beta2 -0.00651

CC(C)(C)c1ccc(Oc2ccc(NC(=O)Nc3cccs3)cn2)cc1
inactive: F380Y/beta2Delta -0.0118 | F380Y/beta4 0.0598 | [1] 0.0627 | R275C 0.0691 | R275C/beta1 0.0982 | R275C/beta2Delta 0.0026 | R275C/beta4 0.026 | R275C/Slo1WT/beta2 -0.00521
active: F380Y -0.105 | F380Y/beta1 0.131

N#Cc1c(F)cccc1NC1CCN(Cc2ccccc2)CC1
active: F380Y/beta4 -0.103
inactive: F380Y -0.0529 | F380Y/beta1 -0.0783 | F380Y/beta2Delta -0.0626 | [1] -0.0887 | R275C -0.0649 | R275C/beta1 -0.0261 | R275C/beta2Delta -0.0118 | R275C/beta4 -0.0356 | R275C/Slo1WT/beta2 -0.0644

CCCCCCCCCCCC(=O)N1CC(=O)NC(=O)C1
inactive: F380Y -0.0479 | F380Y/beta1 -0.037 | F380Y/beta2Delta -0.0133 | F380Y/beta4 -0.0202 | [1] 0.0655 | R275C -0.0151 | R275C/beta1 -0.0193 | R275C/beta2Delta 0.0154 | R275C/beta4 -0.0342 | R275C/Slo1WT/beta2 0.0104

N#CC1=C(Nc2ccccc2Cl)SC(c2ccncc2)NC1=O (stereo not given)
inactive: F380Y -0.0226 | F380Y/beta1 0.0482 | F380Y/beta2Delta 0.0198 | F380Y/beta4 -0.00461 | [1] 0.0291 | R275C 0.0616 | R275C/beta1 0.0544 | R275C/beta2Delta 0.0222 | R275C/beta4 0.0286 | R275C/Slo1WT/beta2 0.0417

O=S(=O)(Oc1ccc(F)cc1F)c1cccc(S(=O)(=O)Oc2ccc(F)cc2F)c1
inactive: F380Y/beta1 -0.0152 | F380Y/beta2Delta 0.00173 | R275C/beta2Delta -0.0138 | R275C/Slo1WT/beta2 -0.0996
active: F380Y -0.193 | F380Y/beta4 -0.485 | [1] -0.264 | R275C -0.229 | R275C/beta1 -0.209 | R275C/beta4 -0.144

Cc1c(C(=O)Nc2ccc(N3CCOCC3)c(Cl)c2)cnn1-c1ccc(F)cc1
inactive: F380Y -0.0177 | F380Y/beta1 -0.00879 | F380Y/beta2Delta -0.0427 | F380Y/beta4 0.0219 | [1] -0.0278 | R275C -0.00699 | R275C/beta1 0.0051 | R275C/beta2Delta -0.0229 | R275C/beta4 0.0362 | R275C/Slo1WT/beta2 0.000473

CC(c1ccccc1)n1c(SCc2cc(=O)oc3cc(O)ccc23)n[nH]c1=O (stereo not given)
active: R275C/beta2Delta 0.123 | R275C/beta4 0.102
inactive: F380Y -0.0609 | F380Y/beta1 0.00559 | F380Y/beta2Delta 0.0151 | F380Y/beta4 0.0558 | [1] 0.0977 | R275C 0.0366 | R275C/beta1 0.0338 | R275C/Slo1WT/beta2 -0.0189

CN(C)C=NC(=O)c1sc(S(C)(=O)=O)c2c1CCC=C2
active: F380Y 0.147
inactive: F380Y/beta1 0.036 | F380Y/beta2Delta -0.00643 | F380Y/beta4 0.00437 | [1] -0.0666 | R275C 0.00156 | R275C/beta1 -0.0344 | R275C/beta2Delta 0.00771 | R275C/beta4 -0.00153 | R275C/Slo1WT/beta2 0.0518

NS(=O)(=O)c1cccc(NC(=O)c2cccnc2Oc2ccccc2)c1
inactive: F380Y -0.000714 | F380Y/beta1 0.008 | F380Y/beta2Delta 0.0103 | F380Y/beta4 -0.015 | [1] -0.0607 | R275C -0.0268 | R275C/beta1 -0.0191 | R275C/beta2Delta 0.01 | R275C/beta4 0.00433 | R275C/Slo1WT/beta2 -0.0182

O=C(NC1CCSC1)c1ccccc1NS(=O)(=O)c1ccccc1 (stereo not given)
inactive: F380Y -0.000365 | F380Y/beta1 -0.00386 | F380Y/beta2Delta -0.00638 | F380Y/beta4 0.00736 | [1] -0.0334 | R275C/Slo1WT/beta2 -0.0155
active: R275C -0.153 | R275C/beta1 -0.151 | R275C/beta2Delta -0.158 | R275C/beta4 -0.0828

CC(=O)OCC(OC(C)=O)C(OC(C)=O)C(OC(C)=O)C(C#N)OC(C)=O (stereo not given)
inactive: F380Y 0.0435 | F380Y/beta1 -0.00373 | F380Y/beta2Delta 0.0398 | F380Y/beta4 0.0383 | [1] -0.00671 | R275C -0.00122 | R275C/beta1 -0.0156 | R275C/beta2Delta 0.0587 | R275C/beta4 -0.0186 | R275C/Slo1WT/beta2 -0.0705

O=C1CCC(=O)N1c1ccc(S(=O)(=O)NCCCN2CCN(Cc3ccccc3)CC2)cc1
inactive: F380Y 0.0288 | F380Y/beta1 0.0192 | F380Y/beta2Delta -0.00712 | F380Y/beta4 -0.0181 | [1] 0.0299 | R275C -0.0386 | R275C/beta1 0.0158 | R275C/beta2Delta -0.00414 | R275C/beta4 -0.00195 | R275C/Slo1WT/beta2 -0.018

Clc1ccc(-c2nc(-c3cnccn3)no2)cc1
inactive: F380Y -0.0251 | F380Y/beta1 0.0188 | F380Y/beta2Delta -0.00983 | F380Y/beta4 0.0205 | [1] -0.00021 | R275C 0.00752 | R275C/beta1 -0.0226 | R275C/beta2Delta 0.0101 | R275C/beta4 0.00987 | R275C/Slo1WT/beta2 0.0471

CSC(NCc1cccnc1)=C(C#N)S(=O)(=O)c1ccc(Cl)cc1
active: R275C/beta2Delta 0.0872
inactive: F380Y 0.0268 | F380Y/beta1 0.0532 | F380Y/beta2Delta 0.0758 | F380Y/beta4 0.000772 | [1] 0.0179 | R275C 0.0549 | R275C/beta1 0.0793 | R275C/beta4 0.0736 | R275C/Slo1WT/beta2 0.0289
